Inconclusive results are not listed. Activity calls are given as the source filed them. Unless noted, calls follow the shape of the dose curve; as a rule, active = well fitted curve in the direction sought with a large enough effect; inconclusive = small, poorly fitted or top-dose-only effect, or another doubt; inactive = no such curve, though single readings can be large; an effect the other way counts as inactive or inconclusive.
Legend:
[1] = molecular target: Alpha-galactosidase (Coffea arabica) (UniProt Q42656); experiment: Counterscreen for Glucocerebrosidase Inhibitors: qHTS Assay for Coffee Bean alpha-Galactosidase at pH 4.5 (AID 957);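 also: series mostly up to about 77 µM; plate controls were enzyme alone for no effect and no enzyme for full effect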
In short: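 Coffee bean enzyme (2 nM) with 80 uM 4-methylumbelliferyl alpha-D-galactopyranoside in 50 mM citric acid, 0.005% Tween-20, pH 4.5, 20 min at room temperature; compounds 0.7 nM–77 uM. Stopped at pH 10, fluorescence 365/440 nm; AC50 from Hill fits.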

[2] = molecular target: Alpha-galactosidase (Coffea arabica) (UniProt Q42656); experiment: Counterscreen for Glucocerebrosidase Inhibitors: qHTS Assay for Coffee Bean alpha-Galactosidase at pH 5.9 (AID 998);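 also: plate controls were uninhibited enzyme for no effect and no-enzyme basal signal for full effect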
In short: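 Compounds were titrated from 0.7 nM to 77 uM against green coffee bean alpha-galactosidase (2 nM) using 80 uM fluorogenic 4-methylumbelliferyl substrate. After 20 min at room temperature, reactions were stopped at pH 10 and read by fluorescence.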

[3] = Inducers of the Endoplasmic Reticulum Stress Response (ERSR) in human glioma: Validation (AID 504836); also: 0% is about no effect
In short: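 ERSR induction read as luciferase luminescence (Bright-Glo, 10 min at room temperature) in stably transfected human U87-MG glioma cells exposed to compounds for 16 h, using GRP78 as sensor.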

[4] = qHTS for Inhibitors of the Functional Ribonucleoprotein Complex (vRNP) of Lassa (LASV) Arenavirus: LASV Primary Screen - GLuc reporter signal (AID 1347082; calls by dose curve; tested in HEK293 reporter line; also: series mostly up to about 57 µM; % is scaled to controls: 0 for no effect and ±100 for the full control effect; nearly all actives have a fitted effect of over 60% in size)
[5] = qHTS for Inhibitors of the Functional Ribonucleoprotein Complex (vRNP) of Lassa (LASV) Arenavirus: Viability assay - alamar blue signal for LASV Primary Screen (AID 1347083; calls by dose curve; tested in HEK293 reporter line; also: series mostly up to about 57 µM; % is scaled to controls: 0 for no effect and ±100 for the full control effect; nearly all actives have a fitted effect of over 80% in size)
[6] = qHTS for Inhibitors of the Functional Ribonucleoprotein Complex (vRNP) of Lymphocytic Choriomeningitis Arenaviruses (LCMV): Viability assay - alamar blue signal for LCMV Primary Screen (AID 1347085; calls by dose curve; tested in HEK293 reporter line; also: series mostly up to about 57 µM; % is scaled to controls: 0 for no effect and ±100 for the full control effect; nearly all actives have a fitted effect of over 80% in size)
[7] = molecular target: Nucleoprotein (Lymphocytic choriomeningitis virus (strain Armstrong)) (UniProt P09992); experiment: qHTS for Inhibitors of the Functional Ribonucleoprotein Complex (vRNP) of Lymphocytic Choriomeningitis Arenaviruses (LCMV): LCMV Primary Screen - GLuc reporter signal (AID 1347086; calls by dose curve; also: series mostly up to about 57 µM; % is scaled to controls: 0 for no effect and ±100 for the full control effect; nearly all actives have a fitted effect of over 70% in size)
[8] = molecular target: Bile acid receptor (Homo sapiens) (UniProt Q96RI1); experiment: qHTS assay for small molecule agonists of farnesoid X receptor signaling (AID 588527; calls by dose curve;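 also: series mostly up to about 77 µM; 0% = vehicle basal and 100% = reference agonist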); details: HEK293T FXR-UAS-bla, beta-lactamase ratio, 16 h; activation: stronger effect = higher value
In short: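 FXR-UAS-bla HEK293T, 10% dialyzed FBS; cpds up to 92 uM titration, 16 h 37 C; CCF4 dye 2 h RT; fluorescence. Normalized to chenodeoxycholic acid 100 uM (100%) and DMSO (0%); Hill fit gives EC50, efficacy.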

[9] = molecular target: Peroxisome proliferator-activated receptor delta (Homo sapiens) (UniProt Q03181); experiment: qHTS assay for small molecule agonists of peroxisome proliferator-activated receptor delta signaling (AID 588534; calls by dose curve;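 also: 0% = DMSO basal wells and 100% = positive control agonist at 10 µM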)
In short: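 Cells carrying a PPAR-delta beta-lactamase reporter were treated with compounds for 18 h at 37 °C in agonist mode. CCF4 fluorescence was read after 2 h; EC50 and efficacy from Hill fits.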

[10] = molecular target: Ubiquitin carboxyl-terminal hydrolase 1 (Homo sapiens) (UniProt O94782); experiment: Inhibitors of USP1/UAF1: Pilot qHTS (AID 504865);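 also: rhodamine fluorescence freed from ubiquitin-rhodamine substrate followed over time; top concentration of the series differs between compounds; % is scaled to controls: 0 for no effect and ±100 for the full control effect; nearly all actives have a fitted effect of over 35% in size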
In short: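 Enzyme-free wells gave the negative control, while test wells held 1nM USP1/UAF1 preincubated with compound for 15 min at room temperature. Ub-Rho at 150nM final started the reaction, and fluorescence at 480/540 nm was recorded kinetically.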

Alpha-galactosidase (Coffea arabica), sequence (Q42656 whole entry, looked up): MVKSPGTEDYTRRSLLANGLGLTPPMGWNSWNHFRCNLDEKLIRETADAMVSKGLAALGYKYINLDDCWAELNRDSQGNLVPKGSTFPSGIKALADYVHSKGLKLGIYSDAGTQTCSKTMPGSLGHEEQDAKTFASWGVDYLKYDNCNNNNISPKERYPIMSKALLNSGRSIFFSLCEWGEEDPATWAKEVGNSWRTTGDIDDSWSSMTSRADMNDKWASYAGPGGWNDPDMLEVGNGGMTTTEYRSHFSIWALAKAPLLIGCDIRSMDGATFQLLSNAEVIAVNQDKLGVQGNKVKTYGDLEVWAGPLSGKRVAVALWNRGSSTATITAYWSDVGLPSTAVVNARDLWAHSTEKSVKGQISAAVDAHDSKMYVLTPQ
Nucleoprotein (Lymphocytic choriomeningitis virus (strain Armstrong)), sequence (P09992 whole entry, looked up): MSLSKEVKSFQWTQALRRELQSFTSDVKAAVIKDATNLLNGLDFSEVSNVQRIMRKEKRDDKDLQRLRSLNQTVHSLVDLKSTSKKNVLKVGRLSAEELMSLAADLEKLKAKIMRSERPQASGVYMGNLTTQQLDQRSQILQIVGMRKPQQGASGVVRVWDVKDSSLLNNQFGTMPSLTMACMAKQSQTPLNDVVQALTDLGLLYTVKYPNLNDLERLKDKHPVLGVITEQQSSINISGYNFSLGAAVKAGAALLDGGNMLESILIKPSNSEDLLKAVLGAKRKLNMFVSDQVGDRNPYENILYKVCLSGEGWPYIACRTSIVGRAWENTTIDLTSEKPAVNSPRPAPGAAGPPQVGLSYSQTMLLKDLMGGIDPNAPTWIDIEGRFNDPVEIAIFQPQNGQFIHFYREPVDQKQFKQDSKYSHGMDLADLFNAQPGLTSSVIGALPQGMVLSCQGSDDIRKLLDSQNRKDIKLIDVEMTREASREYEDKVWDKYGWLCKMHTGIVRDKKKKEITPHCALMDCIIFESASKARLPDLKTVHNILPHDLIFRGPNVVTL
Peroxisome proliferator-activated receptor delta (Homo sapiens), sequence (Q03181 whole entry, looked up): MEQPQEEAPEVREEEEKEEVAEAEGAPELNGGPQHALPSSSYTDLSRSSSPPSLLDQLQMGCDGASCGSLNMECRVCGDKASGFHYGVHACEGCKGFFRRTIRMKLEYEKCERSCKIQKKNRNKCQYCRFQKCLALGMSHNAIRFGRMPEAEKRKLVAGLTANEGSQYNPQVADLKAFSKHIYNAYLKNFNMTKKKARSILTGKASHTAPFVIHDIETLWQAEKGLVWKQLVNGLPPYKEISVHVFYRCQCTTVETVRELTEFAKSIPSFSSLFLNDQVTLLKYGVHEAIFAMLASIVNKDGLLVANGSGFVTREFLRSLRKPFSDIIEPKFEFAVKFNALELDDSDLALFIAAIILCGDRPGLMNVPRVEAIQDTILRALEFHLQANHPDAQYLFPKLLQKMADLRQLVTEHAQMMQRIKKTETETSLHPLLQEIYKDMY
Bile acid receptor (Homo sapiens), sequence (Q96RI1 whole entry, looked up): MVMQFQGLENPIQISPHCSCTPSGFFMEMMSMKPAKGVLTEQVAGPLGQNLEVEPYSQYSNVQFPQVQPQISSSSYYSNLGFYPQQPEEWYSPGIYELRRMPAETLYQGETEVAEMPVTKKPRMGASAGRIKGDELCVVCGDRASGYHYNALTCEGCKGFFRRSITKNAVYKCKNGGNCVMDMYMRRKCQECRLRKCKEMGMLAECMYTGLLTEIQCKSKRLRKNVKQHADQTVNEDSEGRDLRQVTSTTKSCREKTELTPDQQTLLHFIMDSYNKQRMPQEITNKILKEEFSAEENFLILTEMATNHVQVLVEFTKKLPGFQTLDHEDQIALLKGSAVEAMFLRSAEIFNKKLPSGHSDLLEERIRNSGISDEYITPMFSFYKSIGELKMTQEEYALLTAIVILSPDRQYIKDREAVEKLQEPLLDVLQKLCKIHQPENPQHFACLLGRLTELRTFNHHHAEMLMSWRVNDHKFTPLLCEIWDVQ
Ubiquitin carboxyl-terminal hydrolase 1 (Homo sapiens), sequence (O94782 whole entry, looked up): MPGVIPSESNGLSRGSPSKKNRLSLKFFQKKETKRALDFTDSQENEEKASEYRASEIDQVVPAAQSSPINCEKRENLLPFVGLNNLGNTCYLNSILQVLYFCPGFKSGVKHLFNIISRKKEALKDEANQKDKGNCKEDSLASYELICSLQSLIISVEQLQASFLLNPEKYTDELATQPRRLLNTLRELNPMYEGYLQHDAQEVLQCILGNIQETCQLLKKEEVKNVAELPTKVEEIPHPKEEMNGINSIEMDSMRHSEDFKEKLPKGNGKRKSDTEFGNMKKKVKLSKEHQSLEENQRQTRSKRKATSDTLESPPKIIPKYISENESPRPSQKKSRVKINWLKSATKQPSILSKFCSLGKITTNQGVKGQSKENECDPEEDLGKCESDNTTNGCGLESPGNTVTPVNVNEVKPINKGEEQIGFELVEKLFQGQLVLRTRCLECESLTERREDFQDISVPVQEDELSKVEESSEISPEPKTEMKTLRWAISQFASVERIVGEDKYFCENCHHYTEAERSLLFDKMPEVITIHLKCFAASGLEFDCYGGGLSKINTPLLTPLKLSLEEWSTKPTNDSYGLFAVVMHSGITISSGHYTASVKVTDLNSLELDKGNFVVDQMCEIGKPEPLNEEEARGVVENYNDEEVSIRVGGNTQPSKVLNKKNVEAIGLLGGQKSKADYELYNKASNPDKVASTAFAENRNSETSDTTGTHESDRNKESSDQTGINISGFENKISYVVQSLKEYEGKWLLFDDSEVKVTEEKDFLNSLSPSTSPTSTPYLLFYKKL

Nc1ncnc2c1ncn2C1CCCC1
inactive: outcome [1] | outcome [2] | outcome [3] | Potency [4] | Potency [5] | Potency [6] | Potency [7]

NCCO/C=C/[C@H](N)C(=O)O
inactive: activation [8] 4.46% | Potency [9] | Potency [4] | Potency [5] | Potency [6] | Potency [7]

c1ccc2c(c1)CN1CCCC1=N2
inactive: Potency [10] | Potency [4] | Potency [5] | Potency [6] | Potency [7]

N[C@H](C(=O)O)c1cc(O)cc(O)c1
inactive: outcome [1] | outcome [2] | outcome [3] | Potency [4] | Potency [5] | Potency [6] | Potency [7]

CC=O
inactive: activation [8] -1.84% | Potency [9] | Potency [4] | Potency [5] | Potency [6] | Potency [7]

NC(N)=[N+]1CCc2ccccc2C1
inactive: outcome [1] | outcome [2] | outcome [3] | Potency [4] | Potency [5] | Potency [6] | Potency [7]

Brc1ccc([C@H]2CN3CCSC3=N2)cc1
inactive: outcome [1] | outcome [2] | outcome [3] | Potency [4] | Potency [5] | Potency [6] | Potency [7]

— PubChem BioAssay (NCATS)
